# According to the supplement of paper PMC4466140:
# Biological target: AgAbp1
# Experiment: SPOT peptide array binding signal intensity (averaged, normalized) (arbitrary units (background-subtracted, floor 0; scale differs between SH3 domains)); higher = stronger binding of the SH3 domain to the peptide
# Procedure, shortened: (§1)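 Cellulose membranes carried synthetic 15-mer peptides with cysteines swapped for serines. These were incubated overnight at 4°C with 10 μg/ml of GST-fused SH3 domains from four yeast species in TBS-based blocking buffer. Binding signal, detected with anti-GST antibody and quantified in Genespotter, is the normalized, background-subtracted spot intensity averaged over replicates, in arbitrary units specific to each domain.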
row,Binder,SPOT peptide array binding signal intensity
1,DTIDNVKSKIQDKEG,≤ 0

# Biological target: AgBbc1
# Experiment: as above
# Procedure, shortened: as §1
row,Binder,SPOT peptide array binding signal intensity
1,DTIDNVKSKIQDKEG,≤ 0

# Biological target: AgBem1-D1
# Experiment: as above
# Procedure, shortened: as §1
row,Binder,SPOT peptide array binding signal intensity
1,DTIDNVKSKIQDKEG,≤ 0

# Biological target: AgBzz1-D1
# Experiment: as above
# Procedure, shortened: as §1
row,Binder,SPOT peptide array binding signal intensity
1,DTIDNVKSKIQDKEG,≤ 0

# Biological target: AgBzz1-D2
# Experiment: as above
# Procedure, shortened: as §1
row,Binder,SPOT peptide array binding signal intensity
1,DTIDNVKSKIQDKEG,≤ 0

# Biological target: AgCyk3
# Experiment: as above
# Procedure, shortened: as §1
row,Binder,SPOT peptide array binding signal intensity
1,DTIDNVKSKIQDKEG,≤ 0

# Biological target: AgFus1
# Experiment: as above
# Procedure, shortened: as §1
row,Binder,SPOT peptide array binding signal intensity
1,DTIDNVKSKIQDKEG,≤ 0

# Biological target: AgHof1
# Experiment: as above
# Procedure, shortened: as §1
row,Binder,SPOT peptide array binding signal intensity
1,DTIDNVKSKIQDKEG,≤ 0

# Biological target: AgHse1
# Experiment: as above
# Procedure, shortened: as §1
row,Binder,SPOT peptide array binding signal intensity
1,DTIDNVKSKIQDKEG,4

# Biological target: AgLsb1
# Experiment: as above
# Procedure, shortened: as §1
row,Binder,SPOT peptide array binding signal intensity
1,DTIDNVKSKIQDKEG,≤ 0

# Biological target: AgLsb4
# Experiment: as above
# Procedure, shortened: as §1
row,Binder,SPOT peptide array binding signal intensity
1,DTIDNVKSKIQDKEG,≤ 0

# Biological target: AgMyo5
# Experiment: as above
# Procedure, shortened: as §1
row,Binder,SPOT peptide array binding signal intensity
1,DTIDNVKSKIQDKEG,≤ 0

# Biological target: AgNbp2
# Experiment: as above
# Procedure, shortened: as §1
row,Binder,SPOT peptide array binding signal intensity
1,DTIDNVKSKIQDKEG,≤ 0

# Biological target: AgRvs167
# Experiment: as above
# Procedure, shortened: as §1
row,Binder,SPOT peptide array binding signal intensity
1,DTIDNVKSKIQDKEG,0.5

# Biological target: AgSho1
# Experiment: as above
# Procedure, shortened: as §1
row,Binder,SPOT peptide array binding signal intensity
1,DTIDNVKSKIQDKEG,≤ 0

# Biological target: AgSla1-D1-D2
# Experiment: as above
# Procedure, shortened: as §1
row,Binder,SPOT peptide array binding signal intensity
1,DTIDNVKSKIQDKEG,≤ 0

# Biological target: AgSla1-D3
# Experiment: as above
# Procedure, shortened: as §1
row,Binder,SPOT peptide array binding signal intensity
1,DTIDNVKSKIQDKEG,≤ 0

# Biological target: CaAbp1-D1
# Experiment: as above
# Procedure, shortened: as §1
row,Binder,SPOT peptide array binding signal intensity
1,DTIDNVKSKIQDKEG,≤ 0

# Biological target: CaAbp1-D2
# Experiment: as above
# Procedure, shortened: as §1
row,Binder,SPOT peptide array binding signal intensity
1,DTIDNVKSKIQDKEG,≤ 0

# Biological target: CaBbc1
# Experiment: as above
# Procedure, shortened: as §1
row,Binder,SPOT peptide array binding signal intensity
1,DTIDNVKSKIQDKEG,≤ 0

# Biological target: CaBem1-D1
# Experiment: as above
# Procedure, shortened: as §1
row,Binder,SPOT peptide array binding signal intensity
1,DTIDNVKSKIQDKEG,≤ 0

# Biological target: CaBzz1-D1
# Experiment: as above
# Procedure, shortened: as §1
row,Binder,SPOT peptide array binding signal intensity
1,DTIDNVKSKIQDKEG,21

# Biological target: CaBzz1-D2
# Experiment: as above
# Procedure, shortened: as §1
row,Binder,SPOT peptide array binding signal intensity
1,DTIDNVKSKIQDKEG,≤ 0

# Biological target: CaCyk3
# Experiment: as above
# Procedure, shortened: as §1
row,Binder,SPOT peptide array binding signal intensity
1,DTIDNVKSKIQDKEG,≤ 0

# Biological target: CaFus1
# Experiment: as above
# Procedure, shortened: as §1
row,Binder,SPOT peptide array binding signal intensity
1,DTIDNVKSKIQDKEG,≤ 0

# Biological target: CaHof1
# Experiment: as above
# Procedure, shortened: as §1
row,Binder,SPOT peptide array binding signal intensity
1,DTIDNVKSKIQDKEG,≤ 0

# Biological target: CaHse1
# Experiment: as above
# Procedure, shortened: as §1
row,Binder,SPOT peptide array binding signal intensity
1,DTIDNVKSKIQDKEG,≤ 0

# Biological target: CaLsb1
# Experiment: as above
# Procedure, shortened: as §1
row,Binder,SPOT peptide array binding signal intensity
1,DTIDNVKSKIQDKEG,≤ 0

# Biological target: CaLsb4
# Experiment: as above
# Procedure, shortened: as §1
row,Binder,SPOT peptide array binding signal intensity
1,DTIDNVKSKIQDKEG,≤ 0

# Biological target: CaMyo5
# Experiment: as above
# Procedure, shortened: as §1
row,Binder,SPOT peptide array binding signal intensity
1,DTIDNVKSKIQDKEG,≤ 0

# Biological target: CaNbp2
# Experiment: as above
# Procedure, shortened: as §1
row,Binder,SPOT peptide array binding signal intensity
1,DTIDNVKSKIQDKEG,≤ 0

# Biological target: CaRvs167
# Experiment: as above
# Procedure, shortened: as §1
row,Binder,SPOT peptide array binding signal intensity
1,DTIDNVKSKIQDKEG,2

# Biological target: CaRvs167-3
# Experiment: as above
# Procedure, shortened: as §1
row,Binder,SPOT peptide array binding signal intensity
1,DTIDNVKSKIQDKEG,2.5

# Biological target: CaSho1
# Experiment: as above
# Procedure, shortened: as §1
row,Binder,SPOT peptide array binding signal intensity
1,DTIDNVKSKIQDKEG,≤ 0

# Biological target: CaSla1-D1-D2
# Experiment: as above
# Procedure, shortened: as §1
row,Binder,SPOT peptide array binding signal intensity
1,DTIDNVKSKIQDKEG,≤ 0

# Biological target: CaSla1-D3
# Experiment: as above
# Procedure, shortened: as §1
row,Binder,SPOT peptide array binding signal intensity
1,DTIDNVKSKIQDKEG,≤ 0

# Biological target: ScAbp1
# Experiment: as above
# Procedure, shortened: as §1
row,Binder,SPOT peptide array binding signal intensity
1,DTIDNVKSKIQDKEG,≤ 0
